Consider twelve molecules from ChEMBL document CHEMBL2218924, “A broad activity screen in support of a chemogenomic map for kinase signalling research and drug discovery” (Biochem J, 2013).

The structures appear in SMILES notation.

Assay [1] has as its target T1, cGMP-dependent protein kinase 1 (Homo sapiens) (UniProt Q13976).
T1 sequence (whole entry): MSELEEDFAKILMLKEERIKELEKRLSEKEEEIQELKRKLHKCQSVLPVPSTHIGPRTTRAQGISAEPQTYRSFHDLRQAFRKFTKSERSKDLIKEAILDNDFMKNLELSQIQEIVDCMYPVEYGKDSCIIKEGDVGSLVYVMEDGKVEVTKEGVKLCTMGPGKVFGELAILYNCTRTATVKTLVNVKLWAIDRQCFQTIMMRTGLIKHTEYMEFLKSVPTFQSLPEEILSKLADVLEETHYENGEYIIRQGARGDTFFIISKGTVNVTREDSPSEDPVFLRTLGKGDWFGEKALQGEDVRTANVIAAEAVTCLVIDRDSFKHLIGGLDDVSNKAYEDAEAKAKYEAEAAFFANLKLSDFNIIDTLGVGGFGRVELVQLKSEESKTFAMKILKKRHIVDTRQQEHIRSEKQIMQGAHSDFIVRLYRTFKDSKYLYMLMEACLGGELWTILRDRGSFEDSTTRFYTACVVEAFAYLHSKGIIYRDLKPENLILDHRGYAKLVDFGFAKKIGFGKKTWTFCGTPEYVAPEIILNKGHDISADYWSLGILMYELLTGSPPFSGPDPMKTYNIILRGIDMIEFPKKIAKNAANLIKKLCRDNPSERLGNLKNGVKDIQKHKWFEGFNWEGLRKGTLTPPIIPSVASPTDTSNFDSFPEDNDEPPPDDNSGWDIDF
The note with it: at 10 µM.

Assay [2] deals with T1, cGMP-dependent protein kinase 1 (Homo sapiens). The note with it: at 1 µM.
The target is the same in assay [3]. The note with it: at 10 µM. This is another data set of the same source.
In assay [4] the target is Serine/threonine-protein kinase N2 (Homo sapiens) (UniProt Q16513). The note with it: at 1 µM.
The target is the same in assay [5]. The note with it: at 10 µM.
Assay [6] deals with Tyrosine-protein kinase FRK (Homo sapiens) (UniProt P42685). The note with it: at 1 µM.
Assay [7] has as its target Serine/threonine-protein kinase pim-1 (Homo sapiens) (UniProt P11309). The note with it: at 1 µM.
For assay [8] the target is unchanged. The note with it: at 10 µM.
Assay [9] has as its target Serine/threonine-protein kinase pim-2 (Homo sapiens) (UniProt Q9P1W9). The note with it: at 1 µM.
For assay [10] the target is unchanged. The note with it: at 10 µM.
The target of assay [11] is Serine/threonine-protein kinase pim-3 (Homo sapiens) (UniProt Q86V86). The note with it: at 1 µM.
For assay [12] the target is unchanged. The note with it: at 10 µM.
The target in assay [13] is T1, cGMP-dependent protein kinase 1 (Homo sapiens). The note with it: at 1 µM. This is another data set of the same source.
Assay [14] addresses T2, MAP kinase-activated protein kinase 5 (Homo sapiens) (UniProt Q8IW41).
T2 sequence (whole entry): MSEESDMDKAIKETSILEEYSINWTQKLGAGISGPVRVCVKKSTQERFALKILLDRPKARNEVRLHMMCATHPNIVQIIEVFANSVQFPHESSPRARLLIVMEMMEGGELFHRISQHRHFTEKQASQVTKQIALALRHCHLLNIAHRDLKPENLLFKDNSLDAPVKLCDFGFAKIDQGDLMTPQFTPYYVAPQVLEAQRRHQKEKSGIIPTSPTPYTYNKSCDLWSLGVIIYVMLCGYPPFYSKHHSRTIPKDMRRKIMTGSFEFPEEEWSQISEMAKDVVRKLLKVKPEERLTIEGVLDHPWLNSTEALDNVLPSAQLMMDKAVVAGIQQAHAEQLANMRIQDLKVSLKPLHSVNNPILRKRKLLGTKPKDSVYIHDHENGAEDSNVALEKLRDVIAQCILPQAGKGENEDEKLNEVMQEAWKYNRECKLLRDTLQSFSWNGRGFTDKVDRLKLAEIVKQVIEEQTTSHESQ
The note with it: at 1 µM.

In assay [15] the target is T2, MAP kinase-activated protein kinase 5 (Homo sapiens). The note with it: at 10 µM.
In assay [16] the target is Tyrosine-protein kinase FRK (Homo sapiens) (UniProt P42685). The note with it: at 10 µM.
The target in assay [17] is T3, Phosphorylase b kinase gamma catalytic chain, liver/testis isoform (Homo sapiens) (UniProt P15735).
T3 sequence (whole entry): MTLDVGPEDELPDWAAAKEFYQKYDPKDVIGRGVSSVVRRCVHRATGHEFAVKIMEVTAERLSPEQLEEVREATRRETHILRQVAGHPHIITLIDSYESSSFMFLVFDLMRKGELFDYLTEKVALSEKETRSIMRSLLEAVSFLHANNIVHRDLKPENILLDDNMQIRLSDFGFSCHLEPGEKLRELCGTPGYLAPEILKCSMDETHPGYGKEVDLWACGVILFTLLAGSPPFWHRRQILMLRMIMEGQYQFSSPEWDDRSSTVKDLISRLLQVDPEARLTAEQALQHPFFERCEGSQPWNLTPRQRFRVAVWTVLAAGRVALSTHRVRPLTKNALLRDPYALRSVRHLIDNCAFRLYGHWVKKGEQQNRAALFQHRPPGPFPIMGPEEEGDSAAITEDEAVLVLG
The note with it: at 1 µM.

Assay [18] has as its target T3, Phosphorylase b kinase gamma catalytic chain, liver/testis isoform (Homo sapiens). The note with it: at 10 µM.
The target in assay [19] is Serine/threonine-protein kinase PLK1 (Homo sapiens) (UniProt P53350). The note with it: at 1 µM.
Assay [20] shares this target. The note with it: at 10 µM.

Sequence of Serine/threonine-protein kinase pim-2 (Homo sapiens) (Q9P1W9 whole entry, looked up): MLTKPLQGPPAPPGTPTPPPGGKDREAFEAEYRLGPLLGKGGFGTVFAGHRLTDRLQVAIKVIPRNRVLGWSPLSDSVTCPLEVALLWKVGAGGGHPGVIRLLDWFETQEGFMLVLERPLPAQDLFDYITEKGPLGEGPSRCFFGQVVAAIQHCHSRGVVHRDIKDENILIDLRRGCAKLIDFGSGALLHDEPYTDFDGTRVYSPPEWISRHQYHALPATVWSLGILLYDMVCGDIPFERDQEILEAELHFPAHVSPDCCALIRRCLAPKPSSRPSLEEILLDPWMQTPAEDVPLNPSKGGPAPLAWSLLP
Sequence of Serine/threonine-protein kinase PLK1 (Homo sapiens) (P53350 whole entry): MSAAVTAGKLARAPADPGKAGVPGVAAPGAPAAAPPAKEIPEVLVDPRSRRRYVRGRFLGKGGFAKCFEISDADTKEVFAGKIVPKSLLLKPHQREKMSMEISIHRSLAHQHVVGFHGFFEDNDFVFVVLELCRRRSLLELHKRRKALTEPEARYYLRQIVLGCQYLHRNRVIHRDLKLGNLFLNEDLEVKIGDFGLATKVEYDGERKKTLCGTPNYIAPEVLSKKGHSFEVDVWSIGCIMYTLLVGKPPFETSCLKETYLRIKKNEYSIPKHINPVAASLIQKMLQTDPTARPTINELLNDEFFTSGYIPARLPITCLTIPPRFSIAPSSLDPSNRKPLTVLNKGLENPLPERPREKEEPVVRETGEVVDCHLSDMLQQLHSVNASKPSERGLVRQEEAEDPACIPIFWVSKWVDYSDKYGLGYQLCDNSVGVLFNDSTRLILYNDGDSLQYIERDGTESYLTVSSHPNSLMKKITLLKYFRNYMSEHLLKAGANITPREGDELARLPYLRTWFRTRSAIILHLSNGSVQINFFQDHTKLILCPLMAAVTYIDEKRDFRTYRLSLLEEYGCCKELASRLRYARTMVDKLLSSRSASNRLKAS
Sequence of Serine/threonine-protein kinase N2 (Homo sapiens) (Q16513 whole entry, looked up): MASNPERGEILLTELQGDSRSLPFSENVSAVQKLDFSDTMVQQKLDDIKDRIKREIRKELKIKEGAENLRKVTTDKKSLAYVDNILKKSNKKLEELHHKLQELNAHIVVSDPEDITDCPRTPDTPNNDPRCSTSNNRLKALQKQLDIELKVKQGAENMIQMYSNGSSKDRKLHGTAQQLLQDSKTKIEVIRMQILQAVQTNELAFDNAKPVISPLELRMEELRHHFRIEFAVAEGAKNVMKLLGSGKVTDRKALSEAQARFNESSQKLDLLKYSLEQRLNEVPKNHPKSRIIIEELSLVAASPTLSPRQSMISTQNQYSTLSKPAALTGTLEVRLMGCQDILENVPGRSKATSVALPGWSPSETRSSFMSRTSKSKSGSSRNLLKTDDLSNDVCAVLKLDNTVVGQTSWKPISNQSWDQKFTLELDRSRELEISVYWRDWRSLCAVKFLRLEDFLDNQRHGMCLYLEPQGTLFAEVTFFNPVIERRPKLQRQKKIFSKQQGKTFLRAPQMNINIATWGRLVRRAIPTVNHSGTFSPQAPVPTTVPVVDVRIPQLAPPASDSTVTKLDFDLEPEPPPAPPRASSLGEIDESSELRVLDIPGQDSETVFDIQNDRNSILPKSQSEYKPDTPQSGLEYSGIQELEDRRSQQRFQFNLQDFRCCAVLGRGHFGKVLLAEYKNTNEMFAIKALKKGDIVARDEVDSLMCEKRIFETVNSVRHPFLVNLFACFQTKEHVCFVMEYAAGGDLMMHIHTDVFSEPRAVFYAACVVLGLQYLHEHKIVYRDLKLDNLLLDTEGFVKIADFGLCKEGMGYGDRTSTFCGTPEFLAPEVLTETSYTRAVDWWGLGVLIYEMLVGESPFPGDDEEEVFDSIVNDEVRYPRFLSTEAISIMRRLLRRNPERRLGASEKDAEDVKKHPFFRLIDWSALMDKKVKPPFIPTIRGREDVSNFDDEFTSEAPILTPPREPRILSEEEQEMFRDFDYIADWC
Sequence of Tyrosine-protein kinase FRK (Homo sapiens) (P42685 whole entry, canonical isoform): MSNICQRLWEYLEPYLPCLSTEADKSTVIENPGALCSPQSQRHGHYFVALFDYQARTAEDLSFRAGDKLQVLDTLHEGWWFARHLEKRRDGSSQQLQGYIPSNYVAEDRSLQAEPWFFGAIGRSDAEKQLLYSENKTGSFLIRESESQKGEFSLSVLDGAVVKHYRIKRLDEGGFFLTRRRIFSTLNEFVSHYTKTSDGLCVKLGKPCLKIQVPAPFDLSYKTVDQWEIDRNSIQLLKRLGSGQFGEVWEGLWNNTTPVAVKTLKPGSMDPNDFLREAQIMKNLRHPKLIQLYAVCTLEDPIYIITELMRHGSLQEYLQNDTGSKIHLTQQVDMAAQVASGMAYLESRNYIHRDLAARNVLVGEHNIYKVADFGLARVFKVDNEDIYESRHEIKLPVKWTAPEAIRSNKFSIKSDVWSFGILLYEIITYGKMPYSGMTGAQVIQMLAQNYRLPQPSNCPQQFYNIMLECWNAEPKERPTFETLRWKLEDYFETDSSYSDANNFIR
Sequence of Serine/threonine-protein kinase pim-1 (Homo sapiens) (P11309 whole entry, looked up): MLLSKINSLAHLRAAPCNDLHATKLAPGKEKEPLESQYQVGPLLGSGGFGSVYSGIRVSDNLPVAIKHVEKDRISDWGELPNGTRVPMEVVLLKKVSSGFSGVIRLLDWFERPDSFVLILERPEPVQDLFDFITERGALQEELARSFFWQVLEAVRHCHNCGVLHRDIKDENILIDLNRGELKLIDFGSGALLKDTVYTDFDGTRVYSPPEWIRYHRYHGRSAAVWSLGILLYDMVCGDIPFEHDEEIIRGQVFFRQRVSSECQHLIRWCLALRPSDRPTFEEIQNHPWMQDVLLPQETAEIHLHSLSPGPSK

As to `COc1ccc2c(c1)c(C1=C(c3c[nH]c4ccccc34)C(=O)NC1=O)cn2CCCN(C)C`, the residual activity in [1] worked out at 28%; in [2], 64%; in assay [3], 22%; in assay [4] it was 68%; in [5], 25%; in [6] it was 97%. The residual activity worked out at 11% in assay [7]; 1% in assay [8]; 36% in assay [9]; 9% in assay [10]; 57% in assay [11]; 17% in [12].

With `CCCC(=O)Oc1ccc2[nH]c(C(=O)c3cc4ccccc4[nH]3)cc2c1`, the residual activity in [13] is 101%; in assay [1] it was 127%; in assay [2], 79%; in assay [3] it was 78%; in [14], 72%; in [15], 44%. For the same molecule, the residual activity in [4] was determined as 86%; in assay [5], 93%; in [6], 92%; in assay [16], 85%; in assay [17], 95%; in [18] it was 96%. In addition, the residual activity worked out at 101% in assay [7]; 121% in [8]; 98% in assay [10]; 93% in [11]; 96% in assay [12]; 86% in assay [19]. The residual activity in [20] came out at 58%.

Consider `O=C(NC(NC(=S)Nc1ccc(F)c([N+](=O)[O-])c1)C(Cl)(Cl)Cl)C(c1ccccc1)c1ccccc1` (configuration not stated), for which the residual activity was 96% in [13]; 92% in [1]; 97% in [2]; 73% in assay [3]; 87% in assay [14]; 49% in [15]. The residual activity worked out at 94% in assay [4]; 102% in assay [5]; 71% in assay [6]; 47% in [16]; 90% in [18]; 102% in assay [7]. For the same molecule, the residual activity in [8] stood at 67%; in assay [9], 90%; in [10] it was 70%; in assay [19], 102%; in assay [20], 98%.

`Nc1n[nH]c2nc3ccccc3nc12`: the residual activity in [1] was 88%; in assay [3] it was 59%; in assay [14], 95%; in [5], 74%; in assay [6], 98%; in [16], 92%. In addition, the residual activity in assay [7] came to 124%; in assay [8], 87%; in assay [9] it was 130%; in assay [10] it was 93%; in assay [11], 95%; in assay [12], 86%. In addition, the residual activity in assay [19] was determined as 91%; in assay [20] it was 78%.

Turning to `CN(C)S(=O)(=O)c1ccc2c(c1)/C(=C/c1cc3c([nH]1)CCCC3)C(=O)N2`, the residual activity was 99% in assay [13]; 89% in [2]; 80% in assay [3]; 95% in [4]; 82% in assay [5]; 54% in assay [6]. Further, the residual activity in assay [16] turned out to be 48%; in [17] it was 48%; in assay [18], 46%; in assay [8], 86%; in [9], 123%; in [10] it was 121%. Further, the residual activity in assay [11] turned out to be 93%; in assay [12], 94%; in [19], 96%; in [20], 95%.

On to `O=C1Nc2ccc(Cl)cc2/C1=C/c1cc(Cl)c(O)c(Cl)c1`, for which the residual activity in assay [13] was 84%; in assay [1], 79%; in [2], 79%; in assay [3], 44%; in assay [14] it was 95%; in [15], 17%. For the same molecule, the residual activity in [4] is 99%; in [5] it was 94%; in assay [6], 56%; in [16] it was 5%; in assay [17] it was 94%; in [18], 83%. In addition, the residual activity was 24% in assay [7]; 5% in [8]; 17% in assay [9]; 3% in assay [10]; 77% in assay [11]; 30% in [12]. In addition, the residual activity in assay [19] was found to be 83%; in [20], 62%.

For `c1ccc(-c2cnc(Nc3ccc(OCCN4CCCC4)cc3)s2)cc1`, the residual activity in [13] stood at 122%; in [1] it was 136%; in assay [2], 70%; in [3], 77%; in assay [14], 120%; in assay [15] it was 111%. The residual activity was found to be 102% in assay [4]; 100% in assay [5]; 72% in [6]; 16% in [16]; 54% in assay [18]; 113% in assay [7]. Moreover, the residual activity was 104% in assay [8], 111% in assay [9] and 105% in assay [10].

`O=C(CCCc1ccc(-c2ccccc2F)cc1)Nc1ccc(O)cc1`: the residual activity is 98% in assay [13]; 100% in assay [1]; 97% in assay [2]; 72% in assay [3]; 64% in assay [15]; 100% in assay [4]. Besides, the residual activity in assay [5] was 79%; in assay [6] it was 97%; in assay [16], 112%; in assay [17], 109%; in [18], 112%; in assay [7], 100%. Further, the residual activity in assay [8] was 97%; in assay [10], 139%; in assay [11], 96%; in [12], 97%; in assay [19], 93%; in assay [20] it was 103%.

With `O=C(O)/C=C/c1cc(Br)c(Br)c(Br)c1Br`, the residual activity in assay [13] is 94%; in assay [1] it was 65%; in assay [2], 82%; in [3], 32%; in assay [14], 83%; in assay [15], 28%. Moreover, the residual activity turned out to be 38% in assay [5]; 102% in [6]; 86% in assay [16]; 109% in assay [17]; 63% in [18]; 49% in assay [7]. The residual activity in assay [8] is 6%; in assay [9], 28%; in assay [10] it was 1%; in assay [11], 78%; in assay [12] it was 39%; in assay [19] it was 73%. Besides, in assay [20], the residual activity worked out at 22%.

Take `O=S(=O)(NCCNC/C=C/c1ccc(Br)cc1)c1cccc2cnccc12`: the residual activity worked out at 4% in assay [13]; 4% in [1]; 4% in assay [2]; 4% in assay [3]; 26% in assay [4]; 4% in assay [5]. In addition, the residual activity stood at 139% in assay [9] and 132% in assay [10].

On to `COc1cc2nccc(Oc3ccc(NC(=O)Nc4cc(C)on4)c(Cl)c3)c2cc1OC`, for which the residual activity in assay [13] was 101%; in assay [1], 97%; in assay [2], 105%; in [14], 99%; in [15] it was 70%; in assay [4], 97%. The residual activity in [5] was 108%; in assay [6], 2%; in [16], -3%; in assay [10], 103%; in assay [11], 107%; in assay [12], 105%.

As for `CCCCc1c(-c2ccc(OC)cc2)[nH]c2nccnc12`, the residual activity in assay [1] is 116%; in [2], 107%; in assay [14], 73%; in assay [15], 108%; in assay [4], 88%; in [5] it was 76%. The residual activity in [6] is 60%; in assay [16], 51%; in assay [17] it was 113%; in assay [18] it was 109%; in assay [7] it was 109%; in [8], 88%. In addition, the residual activity in [9] came to 112%; in [10], 104%; in [11], 104%; in assay [12], 113%; in [19], 81%.
